# Measured values taken from PubChem BioAssay (Tox21).
# “And” between values parts separate entries of the source, which are not always exact repeats. Equal values may be shown once. Inconclusive results are not listed. Entries that show only a call come without a potency. Where a structure was tested more than once in an assay, its records may differ in their call. The source made the active and inactive calls. Unless noted, the call rests on the fitted dose curve; in most records, active means well fitted curve in the direction sought with a large enough effect in the repeat runs; inconclusive means weak or mixed curves; inactive means no such curve, though single readings can be large; an effect the other way counts as inactive or inconclusive. Residues, ends and D or L forms follow the SMILES beside them.
# Experiments:
# [1] = qHTS assay to identify small molecule antagonists of the estrogen related receptor (ERR) signaling pathway from Tox21 library - cell viability counter screen (AID 1224834); further: nearly all actives have a fitted effect of over 30% in size; further: potency means the concentration at half of the fitted maximal effect
# In short: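 Cytotoxicity of test substances is gauged in the same ERR cells used for the antagonist screen, after 17.5 h of compound treatment at 37 C, by CellTiter-Fluor fluorescence measured after 30 min.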
# [2] = molecular target: Luciferin 4-monooxygenase (Photinus pyralis) (UniProt P08659); test: qHTS assay to identify small molecule inhibitors of firefly luciferase (AID 1224835); further: nearly all actives have a fitted effect of over 25% in size; further: potency means the concentration at half of the fitted maximal effect
# In short: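 Quantitative HTS format; KM concentrations of both substrates. Purified P. pyralis FLuc activity quantified from luminescence images.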
# [3] = qHTS assay to identify small molecule agonists of the constitutive androstane receptor (CAR) signaling pathway - cell viability counter screen (AID 1224836); further: nearly all actives have a fitted effect of over 45% in size; further: potency means the concentration at half of the fitted maximal effect
# In short: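 HepG2-CYP2B6-hCAR, 2500 cells/well, 4 h pre-incubation; cpd 15 conc + PK11195 0.75 uM final; 23 h, 37 C/5% CO2; CellTiter-Fluor, fluorescence.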
# [4] = qHTS assay to identify small molecule antagonists of the constitutive androstane receptor (CAR) signaling pathway - cell viability counter screen (AID 1224837); further: nearly all actives have a fitted effect of over 45% in size; further: potency means the concentration at half of the fitted maximal effect
# In short: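 Multiplexed cytotoxicity read-out for the CAR antagonist screen: double-stable HepG2-CYP2B6-hCAR cells co-treated with 50 nM CITCO (final) and compound over 15 concentrations, incubated 23 hr, then assessed by CellTiter-Fluor fluorescence.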
# [5] = molecular target: Nuclear receptor subfamily 1 group I member 3 (Homo sapiens) (UniProt Q14994); test: qHTS assay to identify small molecule antagonists of the constitutive androstane receptor (CAR) signaling pathway (AID 1224838); further: nearly all actives have a fitted effect of over 40% in size; further: potency means the concentration at half of the fitted maximal effect
# In short: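 Compounds were titrated across 15 concentrations onto HepG2 cells double-stably expressing hCAR and a CYP2B6-2.2kb reporter, together with 50 nM CITCO (final). After 24 h at 37 C, luciferase activity was measured by luminescence.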
# [6] = molecular target: Nuclear receptor subfamily 1 group I member 3 (Homo sapiens) (UniProt Q14994); test: qHTS assay to identify small molecule agonists of the constitutive androstane receptor (CAR) signaling pathway (AID 1224839); further: nearly all actives have a fitted effect of over 15% in size; further: potency means the concentration at half of the fitted maximal effect
# In short: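 HepG2-CYP2B6-hCAR cells, 2500/well, 4 h pre-incubation; compounds 15 conc.; PK11195 0.75 uM final; 24 h, 37 C/5% CO2; ONE-Glo luciferase read.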
# [7] = qHTS assay to identify small molecule antagonists of the estrogen related receptor signaling pathway with the pleiotropic PPARgamma coactivator (PGC) from Tox21 10K library - cell viability counter screen (AID 1224840; active means well fitted cell-killing curve with a large enough effect in the repeat runs, not every such curve was filed as active; further: nearly all actives have a fitted effect of over 40% in size; further: potency means the concentration at half of the fitted maximal effect)
# In short: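 Step one, plate 2,000 PGC/ERR cells per well; step two, incubate 6 h at 37 C/5% CO2; step three, pin-transfer compounds; step four, incubate 17.5 h; step five, add CellTiter-Fluor and read fluorescence after 30 min.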
# [8] = qHTS assay to identify small molecule antagonists of the estrogen related receptor signaling pathway with the pleiotropic PPARgamma coactivator (PGC) from Tox21 10K library (AID 1224841; call rule not given here; further: actives are mostly falling curves and most rising ones were filed inactive; nearly all actives have a fitted effect of over 50% in size; further: potency means the concentration at half of the fitted maximal effect)
# In short: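 Antagonism in this quantitative HTS is taken from loss of luciferase signal in PGC/ERR cells. Cells (2,000/well) are treated with compounds in DMSO after a 6 h settling period and read by One-Glo luminescence after 18 h.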
# [9] = qHTS assay to identify small molecule agonists of the estrogen related receptor signaling pathway with the pleiotropic PPARgamma coactivator (PGC) from Tox21 10K library (AID 1224842); further: nearly all actives have a fitted effect of over 15% in size; further: potency means the concentration at half of the fitted maximal effect
# In short: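 PGC/ERR reporter cells (NTP line) were seeded 2,000 per well, rested 6 h at 37 C/5% CO2, then pin-dosed with compounds in DMSO for 18 h at 37 C; luciferase read by One-Glo luminescence after 30 min at room temperature.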
# [10] = molecular target: Thyrotropin receptor (Homo sapiens) (UniProt P16473); test: qHTS assay to identify small molecule agonists of the thyroid stimulating hormone receptor (TSHR) signaling pathway (AID 1224843; calls by dose curve; further: nearly all actives have a fitted effect of over 45% in size)
# In short: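 Cell line HEK293 with TSHR; density 800/well. Exposure 30 min RT. Readout HTRF cAMP (cAMP-d2/anti-cAMP-cryptate), 1 h RT before reading.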
# Sequence of Thyrotropin receptor (Homo sapiens) (P16473 whole entry, looked up): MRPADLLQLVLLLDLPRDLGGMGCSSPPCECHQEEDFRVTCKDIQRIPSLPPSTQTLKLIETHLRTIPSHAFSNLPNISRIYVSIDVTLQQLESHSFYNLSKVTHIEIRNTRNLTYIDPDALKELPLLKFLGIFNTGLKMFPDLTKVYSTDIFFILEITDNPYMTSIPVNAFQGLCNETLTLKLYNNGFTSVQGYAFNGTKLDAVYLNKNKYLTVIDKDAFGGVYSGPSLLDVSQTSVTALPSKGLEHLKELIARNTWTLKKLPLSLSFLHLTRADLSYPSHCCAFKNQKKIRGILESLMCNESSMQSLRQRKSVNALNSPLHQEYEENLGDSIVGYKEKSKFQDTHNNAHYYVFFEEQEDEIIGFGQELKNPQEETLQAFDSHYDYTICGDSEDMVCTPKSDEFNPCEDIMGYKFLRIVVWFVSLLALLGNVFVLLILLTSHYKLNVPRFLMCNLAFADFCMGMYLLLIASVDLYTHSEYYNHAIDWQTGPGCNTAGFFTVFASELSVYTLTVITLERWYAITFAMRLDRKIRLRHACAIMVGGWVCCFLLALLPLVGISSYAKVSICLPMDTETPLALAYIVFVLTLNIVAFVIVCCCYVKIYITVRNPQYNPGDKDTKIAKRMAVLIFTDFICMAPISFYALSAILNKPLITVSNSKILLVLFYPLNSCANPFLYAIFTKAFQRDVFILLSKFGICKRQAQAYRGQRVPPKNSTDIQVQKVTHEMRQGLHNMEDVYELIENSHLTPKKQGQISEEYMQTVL
# Sequence of Nuclear receptor subfamily 1 group I member 3 (Homo sapiens) (Q14994 whole entry, looked up): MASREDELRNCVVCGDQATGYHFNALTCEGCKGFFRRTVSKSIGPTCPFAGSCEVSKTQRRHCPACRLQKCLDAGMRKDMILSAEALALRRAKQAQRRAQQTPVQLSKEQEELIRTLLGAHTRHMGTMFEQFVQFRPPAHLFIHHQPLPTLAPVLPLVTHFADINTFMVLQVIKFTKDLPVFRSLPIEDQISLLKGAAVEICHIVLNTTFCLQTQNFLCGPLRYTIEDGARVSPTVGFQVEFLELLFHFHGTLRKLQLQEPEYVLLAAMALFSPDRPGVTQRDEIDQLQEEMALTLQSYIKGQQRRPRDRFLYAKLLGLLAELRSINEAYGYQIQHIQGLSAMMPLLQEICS
# Sequence of Luciferin 4-monooxygenase (Photinus pyralis) (P08659 whole entry, looked up): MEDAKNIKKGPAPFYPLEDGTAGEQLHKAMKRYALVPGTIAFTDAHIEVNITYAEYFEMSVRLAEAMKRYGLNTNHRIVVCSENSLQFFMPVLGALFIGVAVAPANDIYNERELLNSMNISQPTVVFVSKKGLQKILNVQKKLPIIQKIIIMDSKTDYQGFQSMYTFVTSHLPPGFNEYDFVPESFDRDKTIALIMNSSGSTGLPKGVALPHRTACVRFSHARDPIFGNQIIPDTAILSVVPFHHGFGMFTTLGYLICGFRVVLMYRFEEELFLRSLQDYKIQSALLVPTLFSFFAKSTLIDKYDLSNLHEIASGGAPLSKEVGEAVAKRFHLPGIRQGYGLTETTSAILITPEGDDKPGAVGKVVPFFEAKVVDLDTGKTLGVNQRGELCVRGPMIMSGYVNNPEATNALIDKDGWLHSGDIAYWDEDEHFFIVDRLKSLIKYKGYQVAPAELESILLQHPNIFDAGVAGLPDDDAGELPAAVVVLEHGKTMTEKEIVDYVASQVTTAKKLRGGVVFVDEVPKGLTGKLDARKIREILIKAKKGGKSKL
SMILES,Potency [1],Potency [2],Potency [3],Potency [4],Potency [5],Potency [6],Potency [7],Potency [8],Potency [9],outcome [10]
O=C1CN(/N=C/c2ccc([N+](=O)[O-])o2)C(=O)N1,30.5 µM (active) and 61.1 µM (active),inactive,27.2 µM (active) and 21.7 µM (active) and 13.3 µM (active),27.2 µM (active) and 21.7 µM (active) and 21.1 µM (active),inactive,inactive,54.3 µM (active),19.3 µM (active) and 24.3 µM (active) and 16.8 µM (active),inactive,inactive
CCCCC1C(=O)N(c2ccccc2)N(c2ccccc2)C1=O,inactive,inactive,inactive,inactive,inactive,inactive,inactive,inactive,inactive,inactive
C1N2CN3CN1CN(C2)C3,inactive,inactive,inactive,inactive,inactive,inactive,inactive,,,inactive
O=C(O)CCCCCCCC(=O)O,inactive,inactive,inactive,inactive,inactive,inactive,inactive,,,inactive
O=C(O)c1cc(N=Nc2ccc(S(=O)(=O)Nc3ccccn3)cc2)ccc1O,27.4 µM (active) and 27.3 µM (active) and 23.7 µM (active),71.3 µM (active) and inactive,,,,,30.7 µM (active) and inactive,,,inactive
Nc1ccn([C@H]2CC[C@@H](CO)O2)c(=O)n1,,inactive,inactive,inactive,,,inactive,,,inactive
O=C(c1ccccc1)c1ccccc1,,,inactive,inactive,,,inactive,,,
CCCC(CCC)C(=O)O,,inactive,inactive,inactive,,,inactive,,,inactive
Cc1ccc(C)c(OCCCC(C)(C)C(=O)O)c1,,inactive,inactive,inactive,,,inactive,,,inactive
OCCc1ccccc1,,inactive,inactive,inactive,,,inactive,,,inactive
NC(=O)NC1NC(=O)NC1=O (stereo not given),,inactive,inactive,inactive,inactive,inactive,inactive,,,inactive
O=C(c1ccccc1)C(O)c1ccccc1 (stereo not given),,inactive,inactive,inactive,inactive,,inactive,,,inactive
O=C(O)/C=C\C(=O)O,,inactive,inactive,inactive,inactive,,,,,inactive
O=C1NC(=O)c2ccccc21,,inactive,inactive,inactive,inactive,inactive,inactive,,,inactive
Oc1ccc(/C=C/c2cc(O)cc(O)c2)cc1,,,inactive,inactive,inactive,19.5 µM (active) and 21.7 µM (active) and 29.8 µM (active),inactive,inactive,5.5 µM (active) and 4.86 µM (active) and 10.6 µM (active),inactive
Nc1ccc(S(=O)(=O)Nc2nccs2)cc1,,inactive,inactive,inactive,,,inactive,inactive,inactive,inactive
COC(=O)[C@H](Cc1ccccc1)NC(=O)[C@@H](N)CC(=O)O (H-Asp-Phe-OMe),,inactive,inactive,inactive,,,inactive,,,inactive
CCCC(O)C(CC)CO (stereo not given),,inactive,inactive,inactive,,,inactive,,,
OC(Cn1cncn1)(Cn1cncn1)c1ccc(F)cc1F,,inactive,inactive,inactive,,,inactive,inactive,,inactive
O=C(O)CCCCC(=O)O,,inactive,inactive,inactive,,,inactive,,,inactive
Cc1ccc(S(=O)(=O)NC(=O)NN2CCCCCC2)cc1,,inactive,inactive,inactive,inactive,,inactive,inactive,inactive,inactive

SMILES,Potency [1],Potency [2],Potency [3],Potency [4],Potency [5],Potency [6],Potency [7],Potency [8],Potency [9],outcome [10]
CC(C)[C@@H]1CC[C@@H](C)C[C@H]1O,,inactive,inactive,inactive,inactive,inactive,inactive,,,inactive
N=C(N)c1ccc(OCCCCCOc2ccc(C(=N)N)cc2)cc1,,inactive,inactive,,,,inactive,,,inactive
O=C(C1CCCCC1)N1CC(=O)N2CCc3ccccc3C2C1 (stereo not given),,inactive,inactive,inactive,,inactive,inactive,inactive,inactive,
CCC1(c2ccccc2)C(=O)NCNC1=O,,inactive,inactive,inactive,inactive,inactive,inactive,,,inactive
c1ccc2[nH]ccc2c1,,inactive,,,,,8.49 µM (active) and inactive,2.69 µM (active) and inactive,inactive,inactive
CC(=O)OCC(COC(C)=O)OC(C)=O,,inactive,inactive,inactive,,,inactive,inactive,inactive,inactive
NC(=O)c1ccccc1O,,inactive,inactive,inactive,,,inactive,,,inactive
O=NO,,,inactive,inactive,inactive,inactive,inactive,,,inactive
NC(N)=NC(=O)c1nc(Cl)c(N)nc1N,,inactive,inactive,inactive,61.5 µM (active) and 50.4 µM (active) and inactive,inactive,inactive,,,inactive
O=C(O)c1cccnc1,,,inactive,inactive,inactive,inactive,inactive,,,inactive
Cc1ccc(O)cc1,,inactive,,,,,inactive,,,inactive
Nc1ccc(O)c(C(=O)O)c1,,,inactive,inactive,inactive,inactive,inactive,inactive,inactive,inactive
CCOc1ccc(NC(=O)CC(C)O)cc1 (stereo not given),,inactive,inactive,inactive,,,inactive,,,inactive
Nc1ccc(S(=O)(=O)c2ccc(N)cc2)cc1,,inactive,inactive,inactive,,,inactive,,,inactive
O=C(O)CS,,inactive,inactive,inactive,,,inactive,,,
O=C(O)c1cccc([N+](=O)[O-])c1,,inactive,inactive,inactive,,,inactive,,,
O=C(O)C(=O)O,,inactive,inactive,inactive,,,inactive,,,inactive
O=S(=O)(O)NC1CCCCC1,,,inactive,inactive,inactive,inactive,inactive,,,inactive
CCCCCCCCCCCCCCCC(=O)O,,inactive,inactive,inactive,inactive,inactive,inactive,,,inactive
CC(O)CO (stereo not given),,inactive,inactive,inactive,,,inactive,inactive,inactive,inactive
COc1c2occc2cc2ccc(=O)oc12,,,inactive,inactive,,,inactive,,,inactive
